Laboratory results from PubChem BioAssay AID1159580 (chemical genetic matrix, 2015).
Where “and” joins values, the source holds several entries; their conditions need not be identical. Equal values may be shown once. Screen size: about 5,500 compounds; about 2,000 (36%) were called active. Not shown: some 18% with an inconclusive outcome. Cut-off read from the data, not from the text of the source: active = normalized growth mostly below about 0.91 (no sharp cut-off); inconclusive = no clear call, values can overlap the other calls; inactive = mostly above about 0.92. Some of the results follow.

Assay: chemical genetic growth profiling, strain panel (AID 1159580);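 note: tested at 20 µM; growth read once vehicle control cultures reached saturation at 30 °C; 1 = growth at the plate median or of vehicle wells; lower values mean less growth of the strain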
Conditions: S. cerevisiae deletion strains, growth OD

Measured: normalized growth

CC1(C)C[C@@H]2C(=O)CC[C@H]3O[C@]3(C)CC[C@H]21
inactive: locus YAL013W, strain DEP1, active compounds read low 1.01 | locus YAL021C, strain ccr4, active compounds read low 0.98 | locus YAL026C, strain drs2, active compounds read low 1.04 | locus YAL030W, strain snc1, active compounds read low 1.01 | locus YBL061C, strain skt5, active compounds read low 1.03 | locus YBR009C, strain hhf1, active compounds read low 1.02 | locus YBR021W, strain FUR4, active compounds read low 1.01 | locus YBR023C, strain chs3, active compounds read low 1.02 | locus YBR171W, strain sec66, active compounds read low 1.02 | locus YBR229C, strain ROT2, active compounds read low 1 | locus YBR231C, strain swc5, active compounds read low 1 | locus YBR279W, strain paf1, active compounds read low 1 | locus YCL011C, strain gbp2, active compounds read low 1.02 | locus YCL016C, strain dcc1, active compounds read low 1.01 | locus YCL029C, strain bik1, active compounds read low 0.994 | locus YCL061C, strain MRC1, active compounds read low 1.01 | locus YCL069W, strain vba3, active compounds read low 1.01 | locus YCR088W, strain abp1, active compounds read low 1.01 | locus YDL005C, strain med2, active compounds read low 1.01 | locus YDL035C, strain GPR1, active compounds read low 1.01 | locus YDL040C, strain nat1, active compounds read low 1.02 | locus YDL074C, strain BRE1, active compounds read low 1.04 | locus YDL101C, strain DUN1, active compounds read low 1.02 | locus YDL134C, strain PPH21, active compounds read low 1.01 | locus YDL185W, strain tfp1, active compounds read low 0.995 | locus YDL192W, strain arf1, active compounds read low 0.996 | locus YDR001C, strain nth1, active compounds read low 1.02 | locus YDR069C, strain doa4, active compounds read low 1.03 | locus YDR101C, strain arx1, active compounds read low 0.986 | locus YDR137W, strain rgp1, active compounds read low 1.02 | locus YDR150W, strain NUM1, active compounds read low 1.01 | locus YDR159W, strain sac3, active compounds read low 1.05 | locus YDR162C, strain NBP2, active compounds read low 1.02 | locus YDR195W, strain ref2 1.01 | locus YDR297W, strain sur2, active compounds read low 1.01 | locus YDR318W, strain mcm21, active compounds read low 0.994 | locus YDR334W, strain swr1, active compounds read low 1.01 | locus YDR335W, strain msn5, active compounds read low 1.01 | locus YDR388W, active compounds read low 0.996 | locus YDR392W, strain spt3, active compounds read low 0.914 | locus YDR502C, strain sam2, active compounds read low 0.994 | locus YEL003W, strain gim4, active compounds read low 1.01 | locus YEL037C, strain rad23, active compounds read low 1.01 | locus YEL061C, strain CIN8 (second series), active compounds read low 1.02 | locus YEL061C, strain CIN8, active compounds read low 1 | locus YER015W, strain faa2, active compounds read low 1.01 | locus YER016W, strain bim1, active compounds read low 1.01 | locus YER110C, active compounds read low 0.989 | locus YER111C, strain swi4, active compounds read low 1.01 | locus YER155C, strain BEM2 (second series), active compounds read low 1.03 | locus YER155C, strain BEM2, active compounds read low 1 | locus YER167W, strain BCK2, active compounds read low 1.01 | locus YFR010W, strain ubp6, active compounds read low 1.04 | locus YGL078C, strain dbp3, active compounds read low 0.999 | locus YGL086W, strain mad1, active compounds read low 0.966 | locus YGL167C, strain pmr1, active compounds read low 1.02 | locus YGL173C, strain kem1, active compounds read low 1.03 | locus YGL227W, strain vid30, active compounds read low 1.01 | locus YGL240W, strain doc1, active compounds read low 1.02 | locus YGL248W, strain PDE1, active compounds read low 1 | locus YGL253W, strain hxk2, active compounds read low 1.03 | locus YGR078C, strain PAC10, active compounds read low 1.02 | locus YGR135W, strain pre9, active compounds read low 0.999 | locus YGR229C, strain SMI1, active compounds read low 1.01 | locus YGR252W, strain gcn5, active compounds read low 1.01 | locus YHR013C, strain ard1, active compounds read low 1.03 | locus YHR027C, strain rpn1, active compounds read low 1.02 | locus YHR030C, strain SLT2, active compounds read low 1.01 and 0.967 | locus YHR079C, strain IRE1 (second series), active compounds read low 0.996 | locus YHR079C, strain IRE1, active compounds read low 0.953 | locus YHR094C, strain hxt1, active compounds read low 0.998 | locus YHR129C, strain ARP1, active compounds read low 1.01 | locus YHR142W, strain chs7, active compounds read low 1.02 | locus YHR200W, strain rpn10, active compounds read low 0.997 | locus YIL066C, strain RNR3, active compounds read low 1 | locus YIL073C, strain SPO22, active compounds read low 0.968 | locus YIL125W, strain kgd1, active compounds read low 0.998 | locus YIR030C, strain dcg1, active compounds read low 0.986 | locus YJL092W, strain hpr5, active compounds read low 1.02 | locus YJL095W, strain BCK1 (second series), active compounds read low 1.04 | locus YJL095W, strain BCK1, active compounds read low 1.01 and 0.961 | locus YJL115W, strain asf1, active compounds read low 1.01 | locus YJL129C, strain trk1, active compounds read low 1.02 | locus YJL134W, strain LCB3, active compounds read low 1.01 | locus YJL154C, strain vps35, active compounds read low 1.01 | locus YJL164C, strain tpk1, active compounds read low 0.995 | locus YJL166W, strain qcr8, active compounds read low 1.04 | locus YJL168C, strain set2, active compounds read low 0.994 | locus YJL187C, strain SWE1 (second series), active compounds read low 1.02 | locus YJL187C, strain SWE1, active compounds read low 1 | locus YJR043C, strain POL32, active compounds read low 1 | locus YJR066W, strain TOR1, active compounds read low 0.998
